Measured values reported in PubChem BioAssay (NCI).
Compounds without any hit were thinned out: in the full panel of roughly 79,000, 15% have a hit. Unmarked numbers belong to inactive results. Activity calls are given as the source filed them. Rule as the data show it: active = growth inhibition above about 70%; inactive = the rest.

Experiments:
[1] = NCI Yeast Anticancer Drug Screen. Data for the rad50 strain (AID 155);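 also: 0% = growth of vehicle-only cultures of the same strain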; details: S. cerevisiae rad50 strain growth inhibition, hits give high values
Procedure, shortened: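 Cells are treated with compound, grown, and their growth is then scored against vehicle-only cultures of the same repair-deficient yeast strain.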

[2] = NCI Yeast Anticancer Drug Screen. Data for the mec2-1 strain (AID 157); details: S. cerevisiae mec2-1 strain, hits give high values
Procedure, shortened: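 Each compound was tested on mec2-1 yeast, a strain altered in DNA damage repair or cell cycle control. Growth inhibition is reported relative to vehicle.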

[3] = NCI Yeast Anticancer Drug Screen. Data for the sgs1 mgt1 strain (AID 161);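 also: 0% = growth of cultures given vehicle only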; details: S. cerevisiae sgs1 mgt1 strain, hits give high values
Procedure, shortened: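 Mutant yeast exposed to compound; growth scored against vehicle-only wells.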

[4] = NCI Yeast Anticancer Drug Screen. Data for the cln2 rad14 strain (AID 165);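 also: 0% = growth equal to vehicle treated cultures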; details: S. cerevisiae cln2 rad14 strain, hits give high values
Procedure, shortened: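 Test compounds were added to cln2 rad14 yeast cultures; inhibition of growth was then determined by comparison with vehicle treatment.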

[5] = NCI Yeast Anticancer Drug Screen. Data for the bub3 strain (AID 167); details: S. cerevisiae bub3 mutant strain, hits give high values
Procedure, shortened: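 Part of a panel of yeast mutants defective in DNA damage repair or cell cycle regulation. Each strain is grown with compound, and inhibition is calculated relative to solvent-treated cultures.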

[6] = NCI Yeast Anticancer Drug Screen. Data for the mlh1 rad18 strain (AID 175); details: S. cerevisiae mlh1 rad18 strain growth inhibition, hits give high values
Procedure, shortened: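 Inhibition values reflect reduced growth of mutant yeast versus vehicle-treated controls following compound exposure; the mutations affect DNA damage repair.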

[7] = at 5.0 µM (retest, dose inferred, filed as 0.5)
[8] = at 50.0 µM (retest, dose inferred, filed as 5.0)

Row | SMILES | growth inhibition [1, 7] | growth inhibition [1, 8] | growth inhibition ([1]; at 50.0 µM) | growth inhibition [2, 7] | growth inhibition [2, 8] | growth inhibition ([2]; at 50.0 µM) | growth inhibition [3, 7] | growth inhibition [3, 8] | growth inhibition ([3]; at 50.0 µM) | growth inhibition [4, 7] | growth inhibition [4, 8] | growth inhibition ([4]; at 50.0 µM) | growth inhibition [5, 7] | growth inhibition [5, 8] | growth inhibition ([5]; at 50.0 µM) | growth inhibition [6, 7] | growth inhibition [6, 8] | growth inhibition ([6]; at 50.0 µM)
1 | N#CC(C#N)=Cc1ccc(Cl)o1 | 2% | 54% | 59.6% | 4% | 47% | 50% | 2% | 24% | 61.8% | -6% | 26% | 42.4% | -2% | 35% | 45% | 1% | 29% | 82.8% (active)
2 | [N-]=[N+]=NC1(N=[N+]=[N-])C(=O)NN=C(c2ccccc2)C1=O (configuration not stated) | -12% | 87% (active) | 84% (active) | 15% | 91% (active) | 91.2% (active) | 4% | 83% (active) | 88% (active) | 23% | 87% (active) | 86.8% (active) | -3% | 97% (active) | 89.7% (active) | 31% | 97% (active) | 79.7% (active)
3 | C#CCN1C(=O)N(CC#C)C(=O)C(CC#C)(C(CC=C)c2ccccc2)C1=O (configuration not stated) | 1% | 96% (active) | 57.3% | 2% | 97% (active) | 26.6% | -1% | 97% (active) | 66.5% | 16% | 95% (active) | 58.5% | 9% | 98% (active) | 59% | -23% | 97% (active) | 53.4%
4 | ClC1CCCCC1[Se](Cl)(Cl)C1CCCCC1Cl (configuration not stated) | 34% | 98% (active) | 99% (active) | 45% | 100% (active) | 98.7% (active) | 12% | 99% (active) | 99.5% (active) | -15% | 99% (active) | 97.9% (active) | 8% | 99% (active) | 95.6% (active) | 43% | 99% (active) | 98.8% (active)
5 | Oc1cc(Cl)c(Cl)cc1Cl.[Cu+2] | 78% (active) | 96% (active) | 99% (active) | 45% | 98% (active) | 98.9% (active) | 48% | 70% (active) | 99.3% (active) | 21% | 98% (active) | 97.7% (active) | 97% (active) | 97% (active) | 99% (active) | 91% (active) | 97% (active) | 99.2% (active)
6 | CC(C)=N.[C-]#[O+].[C-]#[O+].[C-]#[O+].[C-]#[O+].[C-]#[O+].[W] | 30% | 34% | -7.35% | 15% | 35% | -2.45% | 26% | 34% | -11.8% | 36% | 31% | 0.7% | 36% | 47% | 64.5% | 45% | 43% | -13.1%
7 | O=[N+]([O-])c1ccc(N2CCOCC2)c2c1no[n+]2[O-] | 98% (active) | 99% (active) | 90.9% (active) | 99% (active) | 100% (active) | 94% (active) | 94% (active) | 99% (active) | 89% (active) | 55% | 99% (active) | 74% (active) | 91% (active) | 99% (active) | 92.2% (active) | 98% (active) | 99% (active) | 84.2% (active)
8 | CC/C(=C/c1ccc(OC)cc1OC)[N+](=O)[O-] | 66% | 99% (active) | 99.4% (active) | 48% | 100% (active) | 99.7% (active) | 51% | 98% (active) | 99% (active) | 22% | 99% (active) | 99.3% (active) | 44% | 99% (active) | 99.5% (active) | 39% | 99% (active) | 99.2% (active)
9 | CCC[CH2][Sn]1([CH2]CCC)[O]c2ccccc2[O]1 | 9% | 95% (active) | 89% (active) | 23% | 94% (active) | 90.8% (active) | 13% | 94% (active) | 90.5% (active) | 0% | 92% (active) | 83.8% (active) | 35% | 95% (active) | 89.4% (active) | 11% | 96% (active) | 89.1% (active)
10 | C[CH2][Sn]1([CH2]C)[O]S(=O)(=O)[O]1 | 15% | 77% (active) | 70.2% (active) | 12% | 95% (active) | 76.5% (active) | 12% | 93% (active) | 25.4% | 22% | 56% | 60.2% | 13% | 92% (active) | 45.1% | 12% | 88% (active) | 53.9%
11 | CC(=O)Nc1ccccc1[As](OC(C)=O)c1ccccc1 (configuration not stated) | 18% | 97% (active) | 99.3% (active) | 11% | 99% (active) | 99.4% (active) | 28% | 98% (active) | 99.5% (active) | 99% (active) | 84% (active) | 98.7% (active) | -3% | 99% (active) | 99.5% (active) | 29% | 98% (active) | 99% (active)
12 | CC1CCN(CCC(=O)CC(c2ccccc2)c2c(O)c3ccccc3oc2=O)CC1 (configuration not stated) | 16% | 16% | 87.3% (active) | 10% | 10% | 83.8% (active) | 12% | 12% | 88% (active) | 2% | 2% | 89.8% (active) | 4% | 4% | 87.7% (active) | 18% | 18% | 88.3% (active)
13 | [Cl][Sn]([CH2]c1ccccc1)([CH2]c1ccccc1)[CH2]c1ccccc1 | 99% (active) | 98% (active) | 99% (active) | 100% (active) | 99% (active) | 99.2% (active) | 100% (active) | 99% (active) | 99.3% (active) | 99% (active) | 98% (active) | 98.7% (active) | 99% (active) | 99% (active) | 98.5% (active) | 99% (active) | 99% (active) | 99% (active)
14 | CCCCCCCCCCCCCCCC[N+](C)(C)CCOS(C)(=O)=O | 99% (active) | 98% (active) | 91.2% (active) | 99% (active) | 99% (active) | 90.4% (active) | 99% (active) | 99% (active) | 90.3% (active) | 93% (active) | 99% (active) | 86.5% (active) | 99% (active) | 99% (active) | 92.4% (active) | 98% (active) | 98% (active) | 92.3% (active)
15 | Cc1nnc2n1-c1ccc(Cl)cc1C(c1ccccc1)=[N+]([O-])C2 | 4% | 0% | -16.8% | -3% | -9% | -0.7% | 1% | 3% | 3.05% | 1% | 12% | 64.7% | -1% | -1% | 7.45% | -3% | -4% | -6.2%
16 | CCCCSc1ccc(C(SCCN(CC)CC)c2ccccc2)cc1 (configuration not stated) | 12% | 99% (active) | 99.8% (active) | 11% | 100% (active) | 99.8% (active) | 45% | 100% (active) | 99.8% (active) | 32% | 99% (active) | 99.8% (active) | 36% | 99% (active) | 99.7% (active) | 27% | 99% (active) | 99.7% (active)
17 | CC(=O)[O-].CC(=O)[O-].O=C(N/N=C/c1cc(Cl)cc(Cl)c1[OH2+])c1ccncc1.[Co+2] | 6% | 23% | 51.6% | 17% | 41% | 61.9% | 7% | 33% | 58.2% | 5% | 13% | 26.4% | 2% | 9% | 48% | 4% | 39% | 73.5% (active)
18 | CN1C2CCC1c1c([nH]c3ccccc13)C2 (configuration not stated) | -22% | -23% | 3.25% | -9% | -3% | 18.5% | -7% | -10% | 20.6% | -19% | -3% | 42% | -7% | -1% | 6.25% | -7% | -12% | 12.4%
19 | CC(=O)OC1CCC2C3CCC4C(F)C(=O)C(F)(F)CC4(C)C3CCC12C (configuration not stated) | 2% | 78% (active) | 49% | -12% | 93% (active) | 5.6% | -2% | 91% (active) | 63.5% | -3% | 46% | 63% | -1% | 60% | 8.95% | 0% | 90% (active) | 12.7%
